# Test results reported in the supplement of paper PMC11738630.
# Tested on: Salmonella enterica serovar Typhimurium 14028s
# Assay: approximate change in surviving CFU after surface colonization relative to water-only control (log10 CFU/mL change); higher = more surviving bacteria (less inhibition of surface colonization)
# Settings: not stated (Biolog proprietary concentration), surface: plastic 96-well plate, 20-24 h at 25 °C
smiles,measurement,setting,value
OC[C@H]1O[C@@H]2O[C@H]3[C@H](O)[C@@H](O)[C@@H](O[C@H]4[C@H](O)[C@@H](O)[C@@H](O[C@H]5[C@H](O)[C@@H](O)[C@@H](O[C@H]6[C@H](O)[C@@H](O)[C@@H](O[C@H]7[C@H](O)[C@@H](O)[C@@H](O[C@H]8[C@H](O)[C@@H](O)[C@@H](O[C@H]1[C@H](O)[C@H]2O)O[C@@H]8CO)O[C@@H]7CO)O[C@@H]6CO)O[C@@H]5CO)O[C@@H]4CO)O[C@@H]3CO [b-Cyclodextrin],approximate change in surviving CFU (log10),"Biolog plate: PM2, Biolog well: A4",1.01
OC[C@H]1O[C@H](OC[C@H]2O[C@H](O[C@H]3[C@H](O)[C@@H](O)[C@@H](O)O[C@@H]3CO)[C@H](O)[C@@H](O)[C@@H]2O[C@H]2O[C@H](CO)[C@@H](O)[C@H](O)[C@H]2O)[C@H](O)[C@@H](O)[C@@H]1O [Glycogen],approximate change in surviving CFU (log10),"Biolog plate: PM2, Biolog well: A8",0.944
O=C(O)[C@H]1O[C@@H](O)[C@H](O)[C@@H](O)[C@H]1O [Pectin],approximate change in surviving CFU (log10),"Biolog plate: PM2, Biolog well: A12",-0.343
CC(=O)N[C@H]1[C@H]([C@H](O)[C@H](O)CO)OC(O)(C(=O)O)C[C@@H]1O (stereo partly drawn) [N-Acetyl-Neuraminic Acid],approximate change in surviving CFU (log10),"Biolog plate: PM2, Biolog well: B2",1.09
OC[C@H]1O[C@H](OC[C@H]2O[C@H](O[C@]3(CO)O[C@H](CO)[C@@H](O)[C@@H]3O)[C@H](O)[C@@H](O)[C@@H]2O)[C@H](O)[C@@H](O)[C@H]1O [D-Raffinose],approximate change in surviving CFU (log10),"Biolog plate: PM2, Biolog well: D1",0.494
O=C(CO)[C@@H](O[C@H]1O[C@H](CO)[C@@H](O)[C@H](O)[C@H]1O)[C@H](O)[C@H](O)CO [Turanose],approximate change in surviving CFU (log10),"Biolog plate: PM2, Biolog well: D7",0.88
CCCC(=O)C(=O)O [a-Keto-Valeric Acid],approximate change in surviving CFU (log10),"Biolog plate: PM2, Biolog well: E10",-0.966
O=C(O)CC(=O)O [Malonic Acid],approximate change in surviving CFU (log10),"Biolog plate: PM2, Biolog well: F2",0.0859
O=C(O)C(=O)O [Oxalic Acid],approximate change in surviving CFU (log10),"Biolog plate: PM2, Biolog well: F4",0.429
O=C(O)[C@]1(O)C[C@@H](O)[C@@H](O)[C@H](O)C1 [Quinic Acid],approximate change in surviving CFU (log10),"Biolog plate: PM2, Biolog well: F6",1.09
CC(=O)C(C)O (stereo not drawn) [3-Hydroxy-2-Butanone],approximate change in surviving CFU (log10),"Biolog plate: PM2, Biolog well: H12",-0.15
N [Ammonia],approximate change in surviving CFU (log10),"Biolog plate: PM3, Biolog well: A2",0.0644
NC(N)=O,approximate change in surviving CFU (log10),"Biolog plate: PM3, Biolog well: A5",0.429
N[C@@H](CS)C(=O)O [L-Cysteine],approximate change in surviving CFU (log10),"Biolog plate: PM3, Biolog well: A11",0.88
N[C@@H](Cc1ccc(O)cc1)C(=O)O [L-Tyrosine],approximate change in surviving CFU (log10),"Biolog plate: PM3, Biolog well: C1",0.3
NC(=O)C[C@@H](N)C(=O)O [D-Asparagine],approximate change in surviving CFU (log10),"Biolog plate: PM3, Biolog well: C4",0.644
CN [Methylamine],approximate change in surviving CFU (log10),"Biolog plate: PM3, Biolog well: D5",-1.05
CCCCCN [N-Amylamine],approximate change in surviving CFU (log10),"Biolog plate: PM3, Biolog well: D6",-0.708
CCCCN [N-Butylamine],approximate change in surviving CFU (log10),"Biolog plate: PM3, Biolog well: D7",-2.12
CCN [Ethylamine],approximate change in surviving CFU (log10),"Biolog plate: PM3, Biolog well: D8",-1.89
NCCc1ccccc1 [B-Phenylethyl-amine],approximate change in surviving CFU (log10),"Biolog plate: PM3, Biolog well: E2",-0.129
Nc1ccn([C@@H]2O[C@H](CO)[C@@H](O)[C@H]2O)c(=O)n1 [Cytidine],approximate change in surviving CFU (log10),"Biolog plate: PM3, Biolog well: F4",0.386
Nc1nc2[nH]cnc2c(=O)[nH]1 [Guanine],approximate change in surviving CFU (log10),"Biolog plate: PM3, Biolog well: F6",-2.83
"CCC(N)C(=O)O (racemic) [D,L-a-Amino-N-Butyric Acid]",approximate change in surviving CFU (log10),"Biolog plate: PM3, Biolog well: G7",-0.644
C[C@H](N)C(=O)N[C@@H](CCC(N)=O)C(=O)O,approximate change in surviving CFU (log10),"Biolog plate: PM3, Biolog well: H2",0.0644
NCC(=O)N[C@@H](CCC(=O)O)C(=O)O,approximate change in surviving CFU (log10),"Biolog plate: PM3, Biolog well: H10",0.472
CSCC[C@H](N)C(=O)N[C@@H](C)C(=O)O,approximate change in surviving CFU (log10),"Biolog plate: PM3, Biolog well: H12",0.0214
O=C1CC[C@@H](C(=O)O)N1 [L-Pyroglutamic Acid],approximate change in surviving CFU (log10),"Biolog plate: PM2, Biolog well: H3",-0.0858
same,approximate change in surviving CFU (log10),"Biolog plate: PM3, Biolog well: D3",-0.258
NC(=O)C[C@H](N)C(=O)O [L-Asparagine],approximate change in surviving CFU (log10),"Biolog plate: PM1, Biolog well: D1",0.944
same,approximate change in surviving CFU (log10),"Biolog plate: PM3, Biolog well: A9",0.451
N[C@@H](CO)C(=O)O [L-Serine],approximate change in surviving CFU (log10),"Biolog plate: PM1, Biolog well: G3",1.07
same,approximate change in surviving CFU (log10),"Biolog plate: PM3, Biolog well: B10",0.107
N[C@@H](CCC(=O)O)C(=O)O [L-Glutamic Acid],approximate change in surviving CFU (log10),"Biolog plate: PM1, Biolog well: B12",1.24
same,approximate change in surviving CFU (log10),"Biolog plate: PM3, Biolog well: A12",0.279
N[C@@H](CC(=O)O)C(=O)O [L-Aspartic Acid],approximate change in surviving CFU (log10),"Biolog plate: PM1, Biolog well: A7",0.644
same,approximate change in surviving CFU (log10),"Biolog plate: PM3, Biolog well: A10",0.451
NCCC[C@H](N)C(=O)O [L-Ornithine],approximate change in surviving CFU (log10),"Biolog plate: PM2, Biolog well: H1",0.708
same,approximate change in surviving CFU (log10),"Biolog plate: PM3, Biolog well: C12",0.172
NCC(=O)O [Glycine],approximate change in surviving CFU (log10),"Biolog plate: PM2, Biolog well: G5",0.494
same,approximate change in surviving CFU (log10),"Biolog plate: PM3, Biolog well: B2",0.15
N[C@H](CC(=O)O)C(=O)O [D-Aspartic Acid],approximate change in surviving CFU (log10),"Biolog plate: PM1, Biolog well: D2",1.01
same,approximate change in surviving CFU (log10),"Biolog plate: PM3, Biolog well: C5",0.816
NCCCCN [Putrescine],approximate change in surviving CFU (log10),"Biolog plate: PM2, Biolog well: H8",0.322
same,approximate change in surviving CFU (log10),"Biolog plate: PM3, Biolog well: D11",-0.3
NC(=O)[C@H]1O[C@@H](O)[C@H](O)[C@@H](O)[C@@H]1O [Glucuronamide],approximate change in surviving CFU (log10),"Biolog plate: PM1, Biolog well: H7",1.03
same,approximate change in surviving CFU (log10),"Biolog plate: PM3, Biolog well: E6",0.622
CC(C)[C@H](N)C(=O)O [L-Valine],approximate change in surviving CFU (log10),"Biolog plate: PM2, Biolog well: H4",0.15
same,approximate change in surviving CFU (log10),"Biolog plate: PM3, Biolog well: C2",-0.386
N[C@@H](Cc1ccccc1)C(=O)O [L-Phenylalanine],approximate change in surviving CFU (log10),"Biolog plate: PM2, Biolog well: H2",-0.322
same,approximate change in surviving CFU (log10),"Biolog plate: PM3, Biolog well: B8",-0.215
NC(=O)CC[C@H](N)C(=O)O [L-Glutamine],approximate change in surviving CFU (log10),"Biolog plate: PM1, Biolog well: E1",0.322
same,approximate change in surviving CFU (log10),"Biolog plate: PM3, Biolog well: B1",-0.0429
N[C@H](CO)C(=O)O [D-Serine],approximate change in surviving CFU (log10),"Biolog plate: PM1, Biolog well: B1",1.14
same,approximate change in surviving CFU (log10),"Biolog plate: PM3, Biolog well: C8",0.279
CC[C@H](O)C(=O)O [a-Hydroxy Butyric Acid],approximate change in surviving CFU (log10),"Biolog plate: PM1, Biolog well: E7",-2.3
Nc1ncnc2c1ncn2[C@@H]1O[C@H](CO)[C@@H](O)[C@H]1O [Adenosine],approximate change in surviving CFU (log10),"Biolog plate: PM1, Biolog well: E12",0.622
same,approximate change in surviving CFU (log10),"Biolog plate: PM3, Biolog well: F3",0.751
N=C(N)NCCC[C@H](N)C(=O)O [L-Arginine],approximate change in surviving CFU (log10),"Biolog plate: PM2, Biolog well: G4",0.966
same,approximate change in surviving CFU (log10),"Biolog plate: PM3, Biolog well: A8",0.236
C[C@H](N)C(=O)O [L-Alanine],approximate change in surviving CFU (log10),"Biolog plate: PM1, Biolog well: G5",0.987
same,approximate change in surviving CFU (log10),"Biolog plate: PM3, Biolog well: A7",0.129
CC(C)C[C@H](N)C(=O)O [L-Leucine],approximate change in surviving CFU (log10),"Biolog plate: PM2, Biolog well: G10",0.451
same,approximate change in surviving CFU (log10),"Biolog plate: PM3, Biolog well: B5",-0.236
O=C(O)[C@@H]1CCCN1 [L-Proline],approximate change in surviving CFU (log10),"Biolog plate: PM1, Biolog well: A8",0.107
same,approximate change in surviving CFU (log10),"Biolog plate: PM3, Biolog well: B9",0.0858
N[C@@H](Cc1c[nH]cn1)C(=O)O [L-Histidine],approximate change in surviving CFU (log10),"Biolog plate: PM2, Biolog well: G6",1.01
same,approximate change in surviving CFU (log10),"Biolog plate: PM3, Biolog well: B3",0.279
CSCC[C@H](N)C(=O)O [L-Methionine],approximate change in surviving CFU (log10),"Biolog plate: PM2, Biolog well: G12",0.365
same,approximate change in surviving CFU (log10),"Biolog plate: PM3, Biolog well: B7",-0.88
O=c1ccn([C@@H]2O[C@H](CO)[C@@H](O)[C@H]2O)c(=O)[nH]1 [Uridine],approximate change in surviving CFU (log10),"Biolog plate: PM1, Biolog well: D12",1.74
same,approximate change in surviving CFU (log10),"Biolog plate: PM3, Biolog well: F11",-0.236
NCCc1ccc(O)cc1 [Tyramine],approximate change in surviving CFU (log10),"Biolog plate: PM1, Biolog well: H4",0.537
same,approximate change in surviving CFU (log10),"Biolog plate: PM3, Biolog well: E3",-1.37
CC(N)=O [Acetamide],approximate change in surviving CFU (log10),"Biolog plate: PM2, Biolog well: G1",-0.365
same,approximate change in surviving CFU (log10),"Biolog plate: PM3, Biolog well: E4",-1.76
CC(=O)N[C@H]1C(O)O[C@H](CO)[C@H](O)[C@@H]1O (stereo partly drawn) [N-Acetyl-D-Galactosamine],approximate change in surviving CFU (log10),"Biolog plate: PM2, Biolog well: B1",0.622
same,approximate change in surviving CFU (log10),"Biolog plate: PM3, Biolog well: E12",-0.129
C[C@@H](O)[C@H](N)C(=O)O [L-Threonine],approximate change in surviving CFU (log10),"Biolog plate: PM1, Biolog well: G4",1.03
same,approximate change in surviving CFU (log10),"Biolog plate: PM3, Biolog well: B11",-0.129
CCC(=O)O [Propionic Acid],approximate change in surviving CFU (log10),"Biolog plate: PM1, Biolog well: F7",-0.987
CC[C@H](C)[C@H](N)C(=O)O [L-Isoleucine],approximate change in surviving CFU (log10),"Biolog plate: PM2, Biolog well: G9",0.794
same,approximate change in surviving CFU (log10),"Biolog plate: PM3, Biolog well: B4",-0.0429
C[C@@H](N)C(=O)O [D-Alanine],approximate change in surviving CFU (log10),"Biolog plate: PM1, Biolog well: A9",0.622
same,approximate change in surviving CFU (log10),"Biolog plate: PM3, Biolog well: C3",0.343
O=C(O)CO [Glycolic Acid],approximate change in surviving CFU (log10),"Biolog plate: PM1, Biolog well: F9",0.736
same,approximate change in surviving CFU (log10),"Biolog plate: PM2, Biolog well: E9",0.644
N[C@@H](CCO)C(=O)O [L-Homoserine],approximate change in surviving CFU (log10),"Biolog plate: PM2, Biolog well: G7",0.923
same,approximate change in surviving CFU (log10),"Biolog plate: PM3, Biolog well: C11",0.365
Cc1cn([C@H]2C[C@H](O)[C@@H](CO)O2)c(=O)[nH]c1=O [Thymidine],approximate change in surviving CFU (log10),"Biolog plate: PM1, Biolog well: C12",1.5
same,approximate change in surviving CFU (log10),"Biolog plate: PM3, Biolog well: F9",-0.193
O=c1[nH]cnc2c1ncn2[C@@H]1O[C@H](CO)[C@@H](O)[C@H]1O [Inosine],approximate change in surviving CFU (log10),"Biolog plate: PM1, Biolog well: F12",1.65
same,approximate change in surviving CFU (log10),"Biolog plate: PM3, Biolog well: F12",-0.365
